In PubChem BioAssay (EPA / NIEHS):
Results filed as inconclusive are left out. The source made the active and inactive calls. How the source made its calls, unless noted: active means hit-call score of the fitted dose curve at least 0.9, where 1 is the maximum; inactive means score below 0.9.

Legend:
DIO1 (gene 1733) = experiment: CCTE_GLTED_hDIO1: CCTE's human Deiodinase 1 (DIO1) Inhibition Assay, Great Lakes Toxicology and Ecology Division (GLTED) Lab (AID 2283987; active means hit-call score of the fitted dose curve at least 0.9, where 1 is the maximum;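 further: isolated human DIO1 enzyme in a cell-free setup rather than cells; enzyme activity read as free iodide liberated from substrate via Sandell-Kolthoff colorimetry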)
In short: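 Chemicals are tested on human DIO1 without cells for 3 h. Uninhibited enzyme frees iodide, which speeds cerium(IV) reduction by arsenic and is read by spectrophotometry.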

[1] = CCTE_Shafer_MEA_acute_spike_number: CCTE's Neural Acute Assay for Total Number of Spikes, Shafer Lab (AID 2284008);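 on AC50: curve fitted for decrease in spike count so AC50 reflects inhibitors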
In short: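 Using an adaptive detector set to 8x rms noise, spikes were counted in 40-min windows before and after compound addition (0.03-40 uM) to rat cortical networks at 37 C; the well-level change from baseline was analysed relative to DMSO.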

[2] = CCTE_Shafer_MEA_acute_firing_rate_mean: CCTE's Neural Acute Assay for Mean Firing Rate, Shafer Lab (AID 2284009);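 further: analyzed for loss of signal so actives lower firing rate relative to DMSO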
In short: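 Read-out: well-mean spike rate (spikes/recording length/electrodes), % change from 40 min pre-dose baseline to 40 min with compound. Rat cortical cultures, DIV 13 or 15, 37 C; 0.03-40 uM; DMSO as negative control.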

[3] = CCTE_Harrill_HTTr_Viability_MCF7: CCTE's 6-hour Cell Viability Assessment for the High-Throughput Transcriptomics (HTTr) Platform, in MCF-7 cells cultured in DMEM + 10% fetal bovine serum, Harrill Lab (AID 2284010)
In short: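 Viability measured through PI dye exclusion by high-content imaging at 6 h post-dosing.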

[4] = CCTE_Harrill_HTTr_Apoptosis_MCF7: CCTE's 6-hour Apoptosis Assessment for the High-Throughput Transcriptomics (HTTr) Platform, in MCF-7 cells cultured in DMEM + 10% fetal bovine serum, Harrill Lab (AID 2284011)
In short: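 Apoptosis in MCF-7 cells grown in DMEM with 10% fetal bovine serum was scored after a six hour exposure by high content imaging of caspase-3/7 activation (CellEvent Caspase 3/7 Green), with DMSO serving as negative control and baseline.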

[5] = CCTE_Shafer_MEA_acute_burst_number: CCTE's Neural Acute Assay for Single-Electrode Bursts, Shafer Lab (AID 2284013)
In short: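 Rat cortical cultures, DIV 13/15; 40 min baseline, then 40 min with compound 0.03-40 uM, 37 C. Spikes: 300-5000 Hz band-pass, threshold 8x rms noise. Readout = % change in single-electrode bursts vs baseline, loss-of-signal fit.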

[6] = CCTE_Shafer_MEA_acute_burst_duration_mean: CCTE's Neural Acute Assay for Mean Burst Duration, Shafer Lab (AID 2284014);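 further: hits are decreases in mean burst duration relative to DMSO controls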
In short: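 Primary rat cortical neurons on 16-electrode MEA wells, treated on DIV 13 or 15 with compound (0.03-40 uM; ≥3 wells each). 40-min baseline and 40-min exposure recordings at 37 C; percent change in mean burst duration per well versus DMSO.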

[7] = CCTE_Shafer_MEA_acute_interburst_interval_mean: CCTE's Neural Acute Assay for Mean Interburst Interval, Shafer Lab (AID 2284016);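 further: percent change of mean interburst interval versus each well's own pre-dose baseline; curves fitted for decrease in interburst interval relative to DMSO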
In short: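 Primary rat cortical neurons on 16-electrode MEA wells were recorded 40 min at baseline on DIV 13 or 15, then 40 min after compound (0.03-40 uM), at 37 C. Value is percent change in mean interburst interval per well, DMSO as negative control.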

[8] = CCTE_Shafer_MEA_acute_burst_percentage_mean: CCTE's Neural Acute Assay for Percentage of Spikes in a Burst, Shafer Lab (AID 2284017);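 on AC50: curve fitted for loss of signal so potency reflects decreased burst percentage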
In short: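 Primary rat cortical neurons on 16-electrode MEA wells; 40 min baseline recorded at DIV 13 or 15, then 40 min after compound (0.03-40 uM) at 37 C. Well-mean fraction of spikes in single-electrode bursts; percent change from baseline, DMSO as negative control.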

[9] = CCTE_Shafer_MEA_acute_burst_percentage_std: CCTE's Neural Acute Assay for Standard Deviation of Burst Percentage, Shafer Lab (AID 2284018);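 further: fitted in the negative direction so actives lower burst percentage SD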
In short: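 Primary rat cortical neurons on 16-electrode MEA wells were recorded 40 min at baseline (DIV 13 or 15), then 40 min after compound (0.03-40 uM), at 37 C. Well value is SD across electrodes of spikes-in-bursts/total spikes; endpoint is percent change, DMSO-referenced.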

[10] = CCTE_Shafer_MEA_acute_per_network_burst_spike_number_mean: CCTE's Neural Acute Assay for Average Number of Spikes in a Network Burst, Shafer Lab (AID 2284019)
In short: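 Primary rat cortical neurons on 16-electrode MEA wells, DIV 13 or 15, 37 C; 40-min baseline then 40-min recording with compound (0.03-40 uM). Spikes per network burst (total spikes/number of bursts) expressed as percent change from baseline, DMSO reference.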

[11] = CCTE_Shafer_MEA_acute_per_network_burst_spike_number_std: CCTE's Neural Acute Assay for Standard Deviation of Number of Spikes in a Network Burst, Shafer Lab (AID 2284020);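 further: fitted for decrease in spike-number SD versus DMSO so actives lower it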
In short: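 Primary rat cortical neurons on 48-well MEAs (16 electrodes/well) recorded at DIV 13 or 15: 40-min baseline, then 40 min with compound (0.03-40 uM), 37 C. Value is percent change in SD of spikes per network burst, relative to DMSO.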

[12] = CCTE_Shafer_MEA_acute_per_network_burst_electrodes_number_mean: CCTE's Neural Acute Assay for Mean Number of Electrodes in a Network Burst, Shafer Lab (AID 2284021);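 further: curves fitted for decreases only so hits reduce electrodes per burst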
In short: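 Percent change from baseline in average electrode count per network burst, rat cortical cultures on 48-well MEAs; 40-min recordings each side of exposure, DIV 13 or 15; threshold 8x rms noise; DMSO as negative control.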

[13] = molecular target: Nucleoli Translocation, AR (gene 367) (UniProt P10275); experiment: UPITT_HCI_U2OS_AR_TIF2_Nucleoli_Antagonist: University of Pittsburgh U2OS Androgen Receptor-Transcriptional Intermediary Factor 2 (AR-TIF2) Antagonism High Content Imaging Assay for Nucleoli Translocation (AID 2283997; active means hit-call score of the fitted dose curve at least 0.9, where 1 is the maximum)
In short: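 U2OS cells expressing RFP-tagged human AR and GFP-tagged TIF2 were imaged by high-content fluorescence microscopy for red AR signal in the nucleolar region. Compounds were screened at 20 uM final (0.2% DMSO), with activity fitted relative to DHT as baseline.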

[14] = molecular target: Nucleoli Translocation, AR (gene 367) (UniProt P10275); experiment: UPITT_HCI_U2OS_AR_TIF2_Nucleoli_Agonist: University of Pittsburgh U2OS Androgen Receptor-Transcriptional Intermediary Factor 2 (AR-TIF2) Agonism High Content Imaging Assay for Nucleoli Translocation (AID 2283998; active means hit-call score of the fitted dose curve at least 0.9, where 1 is the maximum)
In short: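 High-content images quantify nucleolar accumulation of RFP-fused AR in cells also expressing GFP-TIF2; the endpoint is fitted as signal gain versus DMSO controls across final concentrations of 0.195 to 50 uM.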

[15] = molecular target: Ratio of Nucleoli Translocation and Cytoplasm, AR (gene 367) (UniProt P10275); experiment: UPITT_HCI_U2OS_AR_TIF2_Nucleoli_Cytoplasm_Ratio_Antagonist: University of Pittsburgh U2OS Androgen Receptor-Transcriptional Intermediary Factor 2 (AR-TIF2) Antagonism High Content Imaging Assay for Ratio of Nucleoli Translocation and Cytoplasm (AID 2283999; active means hit-call score of the fitted dose curve at least 0.9, where 1 is the maximum;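 further: antagonists lower the DHT-driven ratio of nucleolar to cytoplasmic red signal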)
In short: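 High-content imaging quantifies the red nucleolar:cytoplasmic fluorescence ratio in U2OS cells with AR-RFP and TIF2-GFP. Final concentrations are 20 uM (screen) or 0.195–50 uM (dose response), analysed against DHT as baseline.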

[16] = molecular target: Ratio of Nucleoli Translocation and Cytoplasm, AR (gene 367) (UniProt P10275); experiment: UPITT_HCI_U2OS_AR_TIF2_Nucleoli_Cytoplasm_Ratio_Agonist: University of Pittsburgh U2OS Androgen Receptor-Transcriptional Intermediary Factor 2 (AR-TIF2) Agonism High Content Imaging Assay for Ratio of Nucleoli Translocation and Cytoplasm (AID 2284000; active means hit-call score of the fitted dose curve at least 0.9, where 1 is the maximum;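 further: hits raise the red nucleolar to cytoplasm ratio above vehicle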)
In short: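 U2OS cells expressing RFP-tagged human AR and GFP-tagged TIF2 were imaged by high-content fluorescence microscopy. The endpoint is the ratio of nucleolar to cytoplasmic red fluorescence, fitted for gain of signal relative to DMSO. Concentration-response spanned 0.195 to 50 uM final (0.5% DMSO).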

[17] = CCTE_Simmons_MITO_viability: CellTiter-Glo Viability Assessment for CCTE's HepG2 Seahorse XF Respirometric Screening Assay [post-hoc], Simmons Lab (AID 2284007; active means hit-call score of the fitted dose curve at least 0.9, where 1 is the maximum;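 on AC50: cells exposed to chemical for 90 min before the ATP read; actives lower ATP signal relative to DMSO baseline meaning reduced viability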)
In short: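 HepG2 cells; test chemical 7 conc. (125 nM–100 uM final) × 90 min; then luminescent ATP detection. DMSO vehicle. Positive control dichlone, 8 conc. from 10 nM to 100 uM final. Loss-of-signal endpoint.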

[18] = CCTE_Harrill_HTTr_CellCount_MCF7: CCTE's Cell Proliferation Assessment for the High-Throughput Transcriptomics (HTTr) Platform, Harrill Lab (AID 2284012; active means hit-call score of the fitted dose curve at least 0.9, where 1 is the maximum;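 further: count of Hoechst-stained nuclei per well by high-content imaging in MCF-7 cells; cells exposed to compound for six hours; intended direction is loss of nuclei count meaning fewer cells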)
In short: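 Nuclei counting (Hoechst, high content imaging) in MCF-7 after a 6 h treatment at eight concentrations. Activity fitted bidirectionally, DMSO as negative control.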

[19] = CCTE_Simmons_MITO_max_resp_rate: CCTE's HepG2 Seahorse XF Respirometric Screening Assay at Maximal Respiratory State [uncoupled], Simmons Lab (AID 2284002); settings: actives raise or lower the signal
In short: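 Uncoupled (FCCP) respiration of HepG2 cells served as the endpoint, with measurements at 6-minute intervals across a 72-minute run and compounds dosed at 7 concentrations up to 100 uM final.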

Measured: AC50

Sequence of Ratio of Nucleoli Translocation and Cytoplasm, AR (gene 367) (P10275 whole entry, looked up): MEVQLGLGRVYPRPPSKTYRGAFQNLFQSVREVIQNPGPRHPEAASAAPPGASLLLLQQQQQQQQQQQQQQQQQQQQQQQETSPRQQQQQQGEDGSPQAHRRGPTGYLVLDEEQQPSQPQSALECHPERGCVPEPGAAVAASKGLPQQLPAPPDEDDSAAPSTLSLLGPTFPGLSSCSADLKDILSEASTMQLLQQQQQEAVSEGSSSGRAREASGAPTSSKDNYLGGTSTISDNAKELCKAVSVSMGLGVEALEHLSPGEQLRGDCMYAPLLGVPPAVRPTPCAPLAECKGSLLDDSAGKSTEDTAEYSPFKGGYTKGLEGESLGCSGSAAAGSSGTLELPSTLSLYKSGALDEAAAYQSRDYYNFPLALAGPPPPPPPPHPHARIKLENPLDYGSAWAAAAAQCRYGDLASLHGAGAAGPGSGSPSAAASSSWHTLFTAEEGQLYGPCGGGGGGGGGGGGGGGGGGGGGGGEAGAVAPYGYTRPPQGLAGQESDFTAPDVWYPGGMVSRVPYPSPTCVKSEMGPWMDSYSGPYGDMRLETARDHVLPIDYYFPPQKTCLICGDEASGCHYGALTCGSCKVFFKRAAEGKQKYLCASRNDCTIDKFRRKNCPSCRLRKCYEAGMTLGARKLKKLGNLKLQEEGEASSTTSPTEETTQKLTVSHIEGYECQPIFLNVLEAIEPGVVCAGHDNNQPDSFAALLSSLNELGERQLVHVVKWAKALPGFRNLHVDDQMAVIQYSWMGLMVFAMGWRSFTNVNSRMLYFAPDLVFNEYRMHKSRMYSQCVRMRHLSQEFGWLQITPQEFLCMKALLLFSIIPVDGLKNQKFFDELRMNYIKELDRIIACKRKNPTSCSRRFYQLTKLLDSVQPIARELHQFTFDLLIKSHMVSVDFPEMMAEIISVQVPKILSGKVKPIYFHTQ
Sequence of Nucleoli Translocation, AR (gene 367) (P10275 whole entry, looked up, the tested form may be a part): as the sequence (P10275 whole entry, looked up) above

CCOC(=O)CC(SP(=O)(OC)OC)C(=O)OCC (stereo not given)
not listed: [13] | [14] | [15] | [16] | [17] | [18] | [19]
inactive: all other assays above

CCOP(=O)(NC(C)C)Oc1ccc(SC)c(C)c1 (stereo not given)
active: [1] 10.2 µM | [2] 10.2 µM | [8] 30.2 µM
not listed: DIO1 (gene 1733) | [19]
inactive: all other assays above

COP(=O)(OC)OC(Br)C(Cl)(Cl)Br (stereo not given)
active: [13] 13.6 µM | [14] 79 µM | [16] 77.9 µM | [17] 50 µM
inactive: [15] | [19] | [3] | [4] | [18]
